One may read the inhibition as the drop in the measured response relative to a control, in per cent.

Among the data in PubChem BioAssay AID1847 (The Scripps Research Institute Molecular Screening Center, 2009) are inhibition values, retold here.

Out of some 2,300 compounds screened, about 1,100 (48%) were called active.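 Rule for the calls: active = inhibition above the mean inhibition of all tested sample wells plus 3 SD (cut at about 10% in these data); inactive = the rest.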 So high a share suggests a set chosen from earlier hits. A selection follows.

In the assay the target is Luciferin 4-monooxygenase (Photinus pyralis) (UniProt P08659). Put plainly: native FLuc enzyme inhibition – biochemical, luminescence, triplicate, artefact control for HSP90 inhibitor project, confirmation (AID 1847).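 Note: 0% = DMSO with luciferase and 100% = wells lacking luciferase.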 To be noted: purified native firefly luciferase, at 5.9 µM, active compounds read high.
Sequence of Luciferin 4-monooxygenase (Photinus pyralis) (P08659 whole entry, looked up): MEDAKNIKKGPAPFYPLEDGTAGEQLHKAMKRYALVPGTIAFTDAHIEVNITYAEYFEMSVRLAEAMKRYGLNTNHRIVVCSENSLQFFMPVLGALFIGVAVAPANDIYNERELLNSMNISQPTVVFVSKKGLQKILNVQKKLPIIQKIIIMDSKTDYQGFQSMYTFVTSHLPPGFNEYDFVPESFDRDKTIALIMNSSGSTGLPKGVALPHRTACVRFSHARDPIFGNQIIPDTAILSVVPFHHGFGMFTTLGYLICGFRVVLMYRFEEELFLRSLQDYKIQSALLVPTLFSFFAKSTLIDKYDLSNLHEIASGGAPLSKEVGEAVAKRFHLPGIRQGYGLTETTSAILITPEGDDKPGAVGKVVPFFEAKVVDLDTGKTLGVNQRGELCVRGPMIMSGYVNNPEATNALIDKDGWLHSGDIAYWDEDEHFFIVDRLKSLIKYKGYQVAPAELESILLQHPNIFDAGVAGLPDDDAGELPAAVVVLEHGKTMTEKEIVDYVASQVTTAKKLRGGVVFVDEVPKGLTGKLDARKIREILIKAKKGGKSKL
Turning to `COc1cc(CNC2CCCCC2)c(Br)cc1OC1CCCC1`, the inhibition was 1% (inactive). For `Cc1csc(SCC(=O)Nc2sccc2C#N)n1`, the inhibition was 8.6% (inactive). Next, `COc1cc(SC)ccc1C(=O)Nc1nc(C)cs1`: 90.1% (active); `O=C1CCC([N+](=O)[O-])C(c2ccccc2Br)N1` (stereo not given): -7.7% (inactive); `Cc1cccc(NC(=O)/C=C/c2ccc3c(c2)OCO3)n1`: 30.9% (active). The figure for `COc1ccc(/C=N/Nc2ccccc2C(=O)O)cc1` is 23.4% (active). The figure for `O=C(Nc1ccccc1C(=O)O)c1ccc(N2C(=O)C3CC=CCC3C2=O)cc1` (stereo not given) is -15.7% (inactive); for `CCOc1ccc(-c2nnc(-c3ccco3)o2)cc1` it is 56.9% (active); for `COc1cccc(/C=C/c2ccc3ccccc3n2)c1OC(C)=O` it is -12.7% (inactive).

On to `CN(CCO)c1ccc(/C=N/Nc2nncc3ccccc23)cc1`, for which the inhibition was 84.2% (active).

Take `C=CCN1CCN(C(=O)CCCc2ccccc2)CC1`: the inhibition was 37.2% (active). The figure for `CCOc1ccc(OCc2cccc(C(=O)N(CC)CC)c2)cc1` is 22.5% (active); for `CSCCC(C(=O)NC1=NCCS1)N1C(=O)c2ccccc2C1=O` (stereo not given) it is -8.47% (inactive). Turning to `O=C(O)c1ccc(N=NN2CCOCC2)cc1`, the inhibition was -12.9% (inactive).

Regarding `COc1cccc2c(C)c(C(=O)O)[nH]c12`, the inhibition is 30.6% (active).

As for `Cc1ccc(C(=O)O/N=C(\N)c2ccccn2)cc1Cl`, the inhibition was 79.1% (active).

As for `CCN(CC)CCn1c(N)c(S(=O)(=O)c2ccccc2)c2nc3ccccc3nc21`, the inhibition is -7.93% (inactive). Next, `COc1ccc(C(=O)Nc2ccccc2C(=O)N/N=C/c2ccccc2OC)cc1`: 43.8% (active); `Clc1ccc2nc(CSc3ccccc3)cn2c1`: 53% (active). The figure for `COCc1cc(=O)[nH]c2cc(NC(=O)C(F)(F)F)c(C)cc12` is -7% (inactive). The figure for `O=C(Nc1cccnc1)c1noc2c1CCCCC2` is 38.6% (active); for `COc1ccc(C(=O)/C=C/Nc2ccccn2)cc1` it is 90.9% (active). In the case of `Cc1ccc(-c2cn3cc(C)ccc3n2)cc1`, the inhibition was 87.3% (active). The figure for `CCCCCc1ccc(-c2ccc(C(=O)O)cc2)nc1` is 57.8% (active); for `O=C(Cc1ccccc1)N1CCN(S(=O)(=O)c2ccc([N+](=O)[O-])cc2)CC1` it is -3.47% (inactive); for `CCc1ccc(Nc2ncc3c(n2)CC(c2ccco2)CC3=O)cc1` (stereo not given) it is -15% (inactive). Next, `COC(=O)c1sc(NC(=O)c2ccc(OC)cc2OC)nc1C`: 56.6% (active). Next, `CC(C)CNC(=O)CC(NCC(C)C)C(=O)O` (stereo not given): -6.07% (inactive); `O=c1oc(/C=C/c2ccccc2)nc2ccccc12`: -16.5% (inactive).

On to `COc1ccc(C(=O)Nc2ccccc2C(=O)N/N=C/c2ccc(O)c(OC)c2)cc1`, for which the inhibition was 93.5% (active).
